Results taken from the supplement of paper PMC9950053.
Where a name gives a salt, the structure may show the parent alone.

tested on: Danio rerio larvae (5 dpf); test: startle (activity period 16 minus period 15, 20-s interval sound) minus DMSO control (percentage points); higher = stronger startle response than DMSO larvae; conditions: 10 µM; exposure time: 3 h pre-incubation + 3 h imaging
Method: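 Wild-type 5 dpf zebrafish larvae (n=48 per drug, 96-well plates, 28.5 °C) were exposed to Tocris FDA-approved library compounds at 10 µM (0.1% DMSO) for 3 h before and 3 h during imaging. Images were taken every 6 s during visual (moving coloured lines) and acoustic stimuli, and larvae were tracked with the DeepLabCut-based Z-LaP Tracker. Each behavioural measure is the treated-group mean minus the DMSO vehicle control mean (n=844), in percentage points. This mapping covers compounds with 4-character plate codes.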

| SMILES | startle |
| --- | --- |
| CC(C)C(=O)Nc1ccc([N+](=O)[O-])c(C(F)(F)F)c1 [Flutamide] | -5.6 |
| Cc1ccc(O)c([C@H](CCN(C(C)C)C(C)C)c2ccccc2)c1 [Tolterodine L-tartrate] | -5.5 |
| CN(C)CC/C=C1/c2ccccc2COc2ccc(CC(=O)O)cc21 [Olopatadine hydrochloride] | 1.07 |
| Cn1cnc([N+](=O)[O-])c1Sc1ncnc2[nH]cnc12 [Azathioprine] | -0.818 |
| NC(=O)N1c2ccccc2C=Cc2ccccc21 [Carbamazepine] | 3.47 |
| Nc1cccc2c1CN(C1CCC(=O)NC1=O)C2=O (stereo not given) [Lenalidomide] | -4.19 |
| Cc1nc(Nc2ncc(C(=O)Nc3c(C)cccc3Cl)s2)cc(N2CCN(CCO)CC2)n1 [Dasatinib] | -0.00442 |
| CC(C)C(=O)OCC(=O)[C@@]12O[C@H](C3CCCCC3)O[C@@H]1C[C@H]1[C@@H]3CCC4=CC(=O)C=C[C@]4(C)[C@H]3[C@@H](O)C[C@@]12C [Ciclesonide] | -5.21 |
| CCOC(=O)C1=C(C)NC(C)=C(C(=O)OC)C1c1cccc(Cl)c1Cl (stereo not given) [Felodipine] | 7.93 |
| COc1cc2nc(N3CCN(C(=O)C4COc5ccccc5O4)CC3)nc(N)c2cc1OC (stereo not given) [Doxazosin mesylate] | 6.47 |
| C#C[C@]1(O)CC[C@H]2[C@@H]3CCC4=CC(=O)CC[C@@H]4[C@H]3CC[C@@]21CC [Levonorgestrel] | -4.23 |
| CCC(=O)O[C@]1(C(=O)SCF)[C@H](C)C[C@H]2[C@@H]3C[C@H](F)C4=CC(=O)C=C[C@]4(C)[C@@]3(F)[C@@H](O)C[C@@]21C [Fluticasone propionate] | -2.41 |
| C[C@]12CCC(=O)C=C1CC[C@@H]1[C@@H]2[C@@H](O)C[C@@]2(C)[C@H]1CC[C@]2(O)C(=O)CO [Hydrocortisone] | 0.463 |
| N#Cc1ccc(C(c2ccc(C#N)cc2)n2cncn2)cc1 [Letrozole] | 6.54 |
| CC(c1cc2ccccc2s1)N(O)C(N)=O (stereo not given) [Zileuton] | -0.862 |
| CCC(C)(C)C(=O)O[C@H]1C[C@@H](C)C=C2C=C[C@H](C)[C@H](CC[C@@H]3C[C@@H](O)CC(=O)O3)[C@H]21 [Simvastatin] | 3.93 |
| CCCN(CCc1cccs1)[C@H]1CCc2c(O)cccc2C1 [Rotigotine hydrochloride] | -5.79 |
| CC(=O)O[C@]1(C(C)=O)CC[C@H]2[C@@H]3C=C(C)C4=CC(=O)CC[C@]4(C)[C@H]3CC[C@@]21C [Megestrol Acetate] | -12.5 |
| CC(C)Nc1cccnc1N1CCN(C(=O)c2cc3cc(NS(C)(=O)=O)ccc3[nH]2)CC1 [Delavirdine mesylate] | -4.71 |
| OCCOCCN1CCN(C2=Nc3ccccc3Sc3ccccc32)CC1 [Quetiapine hemifumarate] | -0.888 |

| SMILES | startle |
| --- | --- |
| CCc1ccc(CCOc2ccc(CC3SC(=O)NC3=O)cc2)nc1 (stereo not given) [Pioglitazone hydrochloride] | -4.69 |
| CN(C)CCC[C@@]1(c2ccc(F)cc2)OCc2cc(C#N)ccc21 [Escitalopram oxalate] | -7.28 |
| Nc1nc2[nH]cc(CCc3ccc(C(=O)N[C@@H](CCC(=O)O)C(=O)O)cc3)c2c(=O)[nH]1 [Pemetrexed] | -5.08 |
| C=C1[C@H](CO)[C@@H](O)C[C@@H]1n1cnc2c(=O)[nH]c(N)nc21 [Entecavir] | 3.99 |
| CC(C)n1c(/C=C/C(O)CC(O)CC(=O)O)c(-c2ccc(F)cc2)c2ccccc21 (stereo not given) [Fluvastatin sodium] | 3.68 |
| CNC(=O)c1ccccc1Sc1ccc2c(/C=C/c3ccccn3)n[nH]c2c1 [Axitinib] | -7.2 |
| CC1(C)O[C@@H]2[C@@H](CO[C@@]3(COS(N)(=O)=O)OC(C)(C)O[C@@H]23)O1 [Topiramate] | -0.863 |
| COc1c(C)c2c(c(O)c1C/C=C(\C)CCC(=O)OCCN1CCOCC1)C(=O)OC2 [Mycophenolate mofetil] | 3.22 |
| CN(CCOc1ccc(NS(C)(=O)=O)cc1)CCc1ccc(NS(C)(=O)=O)cc1 [Dofetilide] | 0.253 |
| COc1cc(Nc2c(C#N)cnc3cc(OCCCN4CCN(C)CC4)c(OC)cc23)c(Cl)cc1Cl [Bosutinib] | -0.373 |
| COc1cccc2c1C(=O)c1c(O)c3c(c(O)c1C2=O)C[C@@](O)(C(=O)CO)C[C@@H]3O[C@H]1C[C@H](N)[C@H](O)[C@H](C)O1 [Doxorubicin hydrochloride] | 3.54 |
| CCOC(=O)N1CCC(=C2c3ccc(Cl)cc3CCc3cccnc32)CC1 [Loratidine] | 8.94 |
| N[C@@H]1[C@H]2CN(c3nc4c(cc3F)c(=O)c(C(=O)O)cn4-c3ccc(F)cc3F)C[C@@H]12 [Trovafloxacin mesylate] | -8.4 |
| CCCN(CCC)S(=O)(=O)c1ccc(C(=O)O)cc1 [Probenecid] | 0.405 |
| CC(=O)O[C@H]1C(=O)[C@@]2(C)[C@H]([C@H](OC(=O)c3ccccc3)[C@]3(O)C[C@H](OC(=O)[C@H](O)[C@@H](NC(=O)c4ccccc4)c4ccccc4)C(C)=C1C3(C)C)[C@]1(OC(C)=O)CO[C@@H]1C[C@@H]2O [Taxol] | 1.37 |
| O=C(Nc1c(Cl)cncc1Cl)c1ccc(OC(F)F)c(OCC2CC2)c1 [Roflumilast] | 3.93 |
| CCOC(=O)[C@H](CCc1ccccc1)N[C@H]1CCc2ccccc2N(CC(=O)O)C1=O [Benazepril hydrochloride] | -0.0488 |
| CN1CCN(CCCN2c3ccccc3Sc3ccc(Cl)cc32)CC1 [Prochlorperazine dimaleate] | -8.12 |
| CCOc1nc2cccc(C(=O)O)c2n1Cc1ccc(-c2ccccc2-c2nnn[nH]2)cc1 [Candesartan] | 11.2 |
| CCOC(=O)[C@H](CCc1ccccc1)N[C@@H](C)C(=O)N1[C@H](C(=O)O)C[C@@H]2CCC[C@@H]21 [Ramipril] | -0.503 |
